# Key:
# Format in all cases: functional
# Plasmodium falciparum [1] = assay: GSK_TCMDC: Inhibition of Plasmodium falciparum 3D7 in whole red blood cells, using parasite LDH activity as an index of growth. Test compounds present at 2uM
# Plasmodium falciparum [2] = assay: GSK_TCMDC: Inhibition of Plasmodium falciparum Dd2 in whole red blood cells, using parasite LDH activity as an index of growth. Test compounds present at 2uM
# HepG2 = assay: GSK_TCMDC: Percent inhibition of human HepG2 cell line. Test compounds present at 10uM.
SMILES,Inhibition (Plasmodium falciparum [1]) [%],Inhibition (Plasmodium falciparum [2]) [%],Inhibition (HepG2) [%]
CCN(CC)CCN1C(=O)c2oc3ccc(Cl)cc3c(=O)c2C1c1ccc(SC)cc1 (stereo not given),98,6,0
COc1ccc(NC(=O)c2ccc(OCCCCCCCOc3ccc(C(=O)Nc4ccc(OC)c(N5CCN(C)CC5)c4)cc3)cc2)cc1N1CCN(C)CC1.O=C(O)C(=O)O,96,91,98
COC(=O)Cn1c2ccccc2c2c(N)c(C(=O)OC)c(C)nc21,93,1,0
CC(C)(C)c1ccc(NC(=O)Nc2ccc(Cn3ncc(N4CCCNCC4)c(Cl)c3=O)cc2)cc1.O=C(O)C(F)(F)F,95,33,0
COCCNCc1cccc(-c2ccc3c(Nc4ccc(Oc5ccccc5)cc4)ccnc3c2)c1,100,99,25
CS(=O)(=O)c1cccc(-c2cnc3[nH]cc(-c4ccc(C(=O)O)cc4)c3c2)c1,99,100,6
CCNc1cc(C(=O)N[C@@H](Cc2ccccc2)[C@H](O)CNC2(C(C)C)CCC2)cc(N2CCCCS2(=O)=O)c1.Cl,99,85,0
N#Cc1cccc(C(=O)Nc2ccc(-c3nc4ccccc4[nH]3)cc2)c1,91,38,33
Nc1ccc(-c2nc3cc(Cc4ccc5[nH]c(-c6ccc(N)cc6)nc5c4)ccc3[nH]2)cc1,100,96,47
COc1ccc2c(CCNc3nc(SC)ncc3C(=O)NCCc3ccc(F)cc3)c[nH]c2c1.O=C(O)C(F)(F)F,91,49,3

# Reference: ChEMBL document CHEMBL1157539, “Thousands of chemical starting points for antimalarial lead identification” (Nature, 2010)
